Many of the other results were omitted from the sample, so hits are more common in it than they were.
Pf apPOL block: Pf-apPOL DNA polymerase inhibition; inhibition, % at 10 µM; AID 1794808; 210,000 compounds, 0.25% hits; Recombinant Pf-apPOL, molecular beacon fluorescence, 1.5 h
mHTT CaM bind: mHTT-calmodulin interaction abrogation; P42858; AlphaScreen His-mHTT/GST-CaM binding, luminescence; inhibition, % at 15 µM; 190,000 compounds, 3.6% hits;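 further: 0% = both proteins with DMSO and 100% = one protein alone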
* marks the source's active call; other numbers are inactive results. No stated cut-off is given here; in the data, active means inhibition above about 50%; inactive means the rest.

Screening c1ccc(Cn2cnnc2C2CCCN(Cc3ccncc3)C2)cc1 (stereo not given) returned Pf apPOL block -5 and mHTT CaM bind -4.
`Cc1sc2cc(C(=O)N3CCCCCC3)[nH]c2c1CN1CCOCC1` gave Pf apPOL block -3 and mHTT CaM bind 59*.
CC1=C(C(=O)Nc2cccc(C(F)(F)F)c2)C(c2ccccc2)C2=C(CCCC2=O)N1 (stereo not given) was read as Pf apPOL block -2 and mHTT CaM bind 36.
CCOc1ccc(CN2CCc3nc(Nc4cccc(OC)c4)ncc3C2)cc1 was read as Pf apPOL block -12 and mHTT CaM bind 20.
`CCCn1c(C(=O)N2CCOCC2)cc2sc(Br)cc21` gave Pf apPOL block -13 and mHTT CaM bind 24.
N#CSC(C#N)Cc1ccc([N+](=O)[O-])cc1 (stereo not given) was read as Pf apPOL block -1 and mHTT CaM bind 60*.
Screening CCC(C)(C(=O)NC1CCCCC1)N(CC1CCCO1)C(=O)Cc1c[nH]c2ccccc12 (stereo not given) returned Pf apPOL block -2 and mHTT CaM bind 58*.
Screening COC(=O)c1cc(Nc2cc(OC)cc(OC)c2)c2ccccc2n1 returned Pf apPOL block 0 and mHTT CaM bind -10.
CCC(NC(=O)c1ccc(F)cc1)c1ccccc1 (stereo not given) was read as Pf apPOL block -2 and mHTT CaM bind -12.
CN1c2cc(F)ccc2C(=O)NC12CCN(C(=O)Nc1ccc(F)cc1F)CC2 was read as Pf apPOL block -4 and mHTT CaM bind 4.
Cc1cccc(OCC(=O)Nc2cccn3c(C)nnc23)c1 was read as Pf apPOL block 27 and mHTT CaM bind 11.
Screening CCNc1nc(NCC)nc(OCCNS(=O)(=O)c2cc(C)ccc2C)n1 returned Pf apPOL block 89* and mHTT CaM bind 1.
`CCCCN(CC)S(=O)(=O)c1ccc(C(=O)Nc2nnc(C)o2)cc1` gave Pf apPOL block -13 and mHTT CaM bind 22.
`CCN(C)c1nc(-c2ccccc2Cl)c2c(N)n(-c3ccccc3)nc2n1` gave Pf apPOL block 0 and mHTT CaM bind 20.
For CCOc1ccc(NC(=O)c2cc(C)cc(C)c2)c([N+](=O)[O-])c1 the results were Pf apPOL block -11 and mHTT CaM bind 7.
`Cc1nc(N2CCOCC2)nc(N2CCCC2)c1[N+](=O)[O-]` gave Pf apPOL block -10 and mHTT CaM bind -2.
Screening OCCNc1nc(NCc2ccc3c(c2)OCO3)nc2c1cnn2-c1ccc(F)cc1 returned Pf apPOL block -8 and mHTT CaM bind 67*.
Screening CCCCN1C(=O)CN(C2CCCCC2)C(=O)C1c1ccc(OC(C)C)c(OC)c1 (stereo not given) returned Pf apPOL block -6 and mHTT CaM bind 45.
CCc1cc(-c2n[nH]c(C)c2-c2nc3ccccc3s2)c(O)cc1OC was read as Pf apPOL block -1 and mHTT CaM bind 98*.
For O=C(Nc1ccccc1C(F)(F)F)N1CCC2(CC1)Nc1ccccc1-n1cccc12 the results were Pf apPOL block 0 and mHTT CaM bind 36.
CN(C)C(=O)NC(c1ccccc1)c1cc([N+](=O)[O-])c2cccnc2c1O (stereo not given) was read as Pf apPOL block -10 and mHTT CaM bind 100*.
For Cn1c(=O)c(N2CCN(C(=O)Cc3cccc(Cl)c3)CC2)nc2ccccc21 the results were Pf apPOL block -2 and mHTT CaM bind -5.
Screening COc1cccc(CC(=O)Nc2nnc(C3CC(=O)N(c4ccccc4)C3)o2)c1 (stereo not given) returned Pf apPOL block -3 and mHTT CaM bind 87*.
O=C1CCCC2=C1C(c1cccc([N+](=O)[O-])c1)Nc1ccc(C(=O)c3ccccc3)cc1N2 (stereo not given) was read as Pf apPOL block -8 and mHTT CaM bind 56*.
`CCc1nc(C2CCCN(C(=O)CCc3c[nH]c4ccccc34)C2)n[nH]1` (stereo not given) gave Pf apPOL block 7 and mHTT CaM bind 4.
`O=C(CC1(O)C(=O)N(Cc2ccc(Cl)cc2)c2ccccc21)c1cccc([N+](=O)[O-])c1` (stereo not given) gave Pf apPOL block -2 and mHTT CaM bind 93*.
For COc1ccc(C2C3=C(CCCC3=O)N=C3c4ccccc4C(=O)C32)cc1OC (stereo not given) the results were Pf apPOL block -3 and mHTT CaM bind 36.
`Cc1cccc(C)c1NC(=O)CN1C(=O)c2ccc([N+](=O)[O-])cc2C1=O` gave Pf apPOL block 0 and mHTT CaM bind 0.
For Cn1cccc(C(=O)Nc2ccc(CC(=O)NCC(F)(F)F)cc2)c1=O the results were Pf apPOL block -1 and mHTT CaM bind -1.
For S=c1sc2c(Cl)ncnc2n1-c1ccccc1 the results were mHTT CaM bind 83*.
COc1ccc2c(c1)CN(c1ccc(C)c(Cl)c1)CO2 was read as Pf apPOL block -4 and mHTT CaM bind 77*.
Screening Cc1ccc(CNC(=O)c2cn3c(n2)CCCC3)cc1C returned Pf apPOL block -3 and mHTT CaM bind 5.
CCCNC(=O)c1cnc2c(c(C)nn2C)c1Nc1ccc(C)cc1 was read as Pf apPOL block -2 and mHTT CaM bind 4.
`O=C(c1ccc2c(c1)OCO2)N1CCC(CCOCc2ccccc2F)CC1` gave Pf apPOL block -1 and mHTT CaM bind -6.
COc1ccc([C@H]2C[C@H](O)[C@@H](n3cc(COC(=O)c4ccccc4)nn3)CN2CC2CCCCC2)cc1 was read as Pf apPOL block -2 and mHTT CaM bind 69*.
For CCN(CC)C(=O)C1CCN(c2nc3ccc(-c4ccccc4F)nc3s2)CC1 the results were Pf apPOL block 0 and mHTT CaM bind 37.
CC1CCN(c2nnc(C(=O)NCc3ccccn3)c3ccccc23)CC1 was read as Pf apPOL block -6 and mHTT CaM bind 36.
For O=C(Cn1nc2c(N3CCOCC3)nccn2c1=O)NCc1cccc(C(F)(F)F)c1 the results were Pf apPOL block -10 and mHTT CaM bind -6.
`CN(C)c1ccc(Nc2nc(-c3cccnc3)cs2)cc1` gave Pf apPOL block -8 and mHTT CaM bind 6.
O=C(O)c1cc(N2C(=O)C=CC2=O)ccc1Cl was read as Pf apPOL block 55*.
Screening CCN(CC)CCC(c1ccc(N(C)C)cc1)c1c(OC)cc(OC)c2c1OC(=O)CC2c1ccc(OC)cc1 (stereo not given) returned Pf apPOL block -9 and mHTT CaM bind 98*.
For Cc1ccc(N2C(=O)CSC2c2ccccn2)cc1C (stereo not given) the results were Pf apPOL block 0 and mHTT CaM bind 5.
Screening CNC(=O)c1ccc2c(c1)N(C(=O)c1ccc(OC)cc1)CC2 returned Pf apPOL block -1 and mHTT CaM bind 100*.
`CCCCc1ccc(NC(=O)CSc2nncc(=O)[nH]2)cc1` gave Pf apPOL block -19 and mHTT CaM bind -1.
O=C(Cc1c(F)cccc1Cl)N1CCc2c(nc3cc[nH]n3c2=O)C1 was read as Pf apPOL block -4 and mHTT CaM bind -2.
Screening Cc1ccc(S(=O)(=O)N2CCN(S(=O)(=O)c3ccc(C)c(C)c3C)C(C)C2)c(C)c1C (stereo not given) returned Pf apPOL block 2 and mHTT CaM bind -4.
For O=c1c(-c2ccc(O)cc2)coc2cc(O)cc(O)c12 the results were Pf apPOL block -2.
`Cc1ncsc1CN1CCCC(c2nc(-c3cccnc3)n[nH]2)C1` (stereo not given) gave Pf apPOL block 1 and mHTT CaM bind 6.
For O=[N+]([O-])c1cccc(C2N(c3ccccc3)CCN2c2ccccc2)c1 the results were Pf apPOL block -3.
Screening CCC(C)c1ccc(NC(=O)Cn2nnc(-c3ccccc3Cl)n2)cc1 (stereo not given) returned Pf apPOL block -4 and mHTT CaM bind -9.

Source: PubChem BioAssay (University of Kansas High Throughput Screening Laboratory)
